# Source: PubChem BioAssay (NCATS)
# Inconclusive results are not listed. Unmarked numbers belong to inactive results. Activity calls are given as the source filed them. Calls come from the whole dose curve; as a rule, active = well fitted inhibition curve with a large enough effect; inconclusive = small, poorly fitted or top-dose-only effect; inactive = flat fitted curve, though single readings scatter.
# Biological target: Calcium and integrin-binding protein 1 (Homo sapiens) (UniProt Q99828)
# Assay: Primary qHTS for Identification of Calcium Integrin Binding Protein 1 (CIB1) Competitor (AID 1508620); note: top concentration of the series differs between compounds
# Details: CIB1-GST / FITC-alphaIIb peptide fluorescence polarization; series mostly up to 57.7 µM; activity change, negative = inhibition: at the top concentration
# Method in brief: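 Fluorescence polarization competition: GST-tagged CIB1 (1 uM final) preincubated with compound 15 min at room temperature, then FITC-labelled alphaIIb peptide (100 nM final) added. After 15 min at room temperature, polarization read at Ex 480/Em 540.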
# % is set by controls: 0 for no effect and ±100 for the full control effect.
# Chain of Calcium and integrin-binding protein 1 (Homo sapiens) (Q99828 whole entry, looked up): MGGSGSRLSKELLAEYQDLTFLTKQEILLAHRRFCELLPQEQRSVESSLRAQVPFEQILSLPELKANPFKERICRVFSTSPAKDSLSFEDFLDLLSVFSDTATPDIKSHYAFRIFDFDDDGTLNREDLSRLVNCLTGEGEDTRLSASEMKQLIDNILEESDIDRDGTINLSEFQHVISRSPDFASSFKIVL
SMILES,Potency,"activity change, negative = inhibition"
N#Cc1ccc(Oc2ccc3c(c2)COB3O)cc1,inactive,
CCCCC(C=O)NC(=O)C(CC(C)C)NC(=O)OCc1ccccc1 (stereo unspecified),,-1.53%
CN(C)c1ccc(-c2nc3ncc(Cl)c(N4CCN(CC(=O)Nc5nccs5)CC4)c3[nH]2)cc1,inactive,
CNc1nc(-c2ccc3c(N)n[nH]c3c2)cc(N2C[C@@H](C(=O)NC3CCCCC3)CC[C@@H]2C)n1,,-5.55%
CC(C)CN(C[C@@H](O)[C@H](Cc1ccccc1)NC(=O)O[C@H]1CO[C@H]2OCC[C@H]21)S(=O)(=O)c1ccc(N)cc1,,-4.86%
COc1cc2nccc(Oc3ccc(NC(=O)Nc4cc(C)on4)c(Cl)c3)c2cc1OC,inactive,
CSc1cccc(Nc2ncc3cc(-c4c(Cl)cccc4Cl)c(=O)n(C)c3n2)c1,,0.529%
CC[C@H](C)C(=O)O[C@H]1C[C@H](O)C=C2C=C[C@H](C)[C@H](CC[C@@H](O)C[C@@H](O)CC(=O)O)[C@H]21,,-8.51%
N#CC(c1ccc(Cl)cc1)c1c(Cl)cc(-n2ncc(=O)[nH]c2=O)cc1Cl (stereo unspecified),,-0.972%
CNC(=O)[C@H](Cc1ccccc1)NC(=O)[C@H](CC(C)C)[C@H](CSc1cccs1)C(=O)NO,,1.51%
COc1cc2c(cc1OC)CC(=O)N(CCCN(C)C[C@H]1Cc3cc(OC)c(OC)cc31)CC2,,-6.59%
Cn1c(=O)c(-c2c(Cl)cccc2Cl)cc2cnc(Nc3cccc(C(=O)O)c3)nc21,inactive,
CO[C@H]1/C=C\O[C@@]2(C)Oc3c(C)c(O)c4c(O)c(c(C=NN5CCN(C6CCCC6)CC5)c(O)c4c3C2=O)NC(=O)C(C)=CC=C[C@H](C)[C@H](O)[C@@H](C)[C@@H](O)[C@@H](C)[C@H](OC(C)=O)[C@H]1C,,-9.32%
CC(C)(F)C[C@H](N[C@@H](c1ccc(-c2ccc(S(C)(=O)=O)cc2)cc1)C(F)(F)F)C(=O)NC1(C#N)CC1,,-0.678%
CC(C)CN(C[C@H](O)[C@H](Cc1ccccc1)NC(=O)O[C@H]1CCOC1)S(=O)(=O)c1ccc(N)cc1,,-4.22%
O=C1C(c2c(O)[nH]c3ccccc23)=Nc2ccccc21,inactive,
CC[C@H](CC#N)OC(=O)N[C@@H](C)c1cccc(NC(=O)Nc2ccc(-c3cnco3)c(OC)c2)c1,inactive,
CCN(CC)CCCCNc1nc2cc(Cl)c(Cl)cc2nc1-c1ccc(-c2cccs2)s1,,-0.333%

SMILES,Potency,"activity change, negative = inhibition"
CCN(CCO)CCCOc1ccc2c(Nc3cc(CC(=O)Nc4cccc(F)c4)[nH]n3)ncnc2c1,inactive,
Cc1ccc2c(c1)c1c(n2CCc2ccc(C)nc2)CCN(C)C1,inactive,
O=C1C(CCC(O)c2ccc(F)cc2)C(c2ccc(O)cc2)N1c1ccc(F)cc1 (stereo unspecified),,-6.43%
Cc1[nH]c(C=C2C(=O)Nc3ccc(S(=O)(=O)N(C)c4cccc(Cl)c4)cc32)c(C)c1C(=O)N1CCN(C)CC1,,1.64%
CCN1CCC(n2cc(CNc3cc(Cl)c4ncc(C#N)c(Nc5ccc(F)c(Cl)c5)c4c3)nn2)CC1,inactive,
Cn1cnc(-c2cc3nccc(Oc4ccc(NC(=S)NC(=O)Cc5ccccc5)cc4F)c3s2)c1,inactive,
O=C(O)c1nc(=O)[nH]c(=O)[nH]1,,1.53% [at 30.2 µM]
C=C1c2cccc(O)c2C(O)=C2C(=O)[C@@]3(O)C(O)=C(C(N)=O)C(=O)[C@@H](N(C)C)[C@@H]3[C@@H](O)[C@H]12,,-17.5%
CN1CC(=O)N2C(Cc3c([nH]c4ccccc34)[C@H]2c2ccc3c(c2)OCO3)C1=O (stereo partly specified),,4.14%
CCOC(=O)N1c2ccc(C(F)(F)F)cc2[C@@H](N(Cc2cc(C(F)(F)F)cc(C(F)(F)F)c2)C(=O)OC)C[C@H]1CC,,-1.72%
NC(N)=Nc1nc(CSCCC(N)=NS(N)(=O)=O)cs1,,-3.05%
CCCCc1ccc(NS(=O)(=O)c2ccc(C)c(C(=O)N3CCN(c4cccc(C)c4C)CC3)c2)cc1,,-8.22%
CCCCC(F)(F)[C@@]1(O)CC[C@H]2[C@H](CC(=O)[C@@H]2CCCCCCC(=O)O)O1,inactive,
C[C@H](CCC(=O)O)[C@H]1CC[C@H]2[C@H]3[C@@H](CC[C@]12C)[C@@]1(C)CC[C@@H](O)C[C@H]1C[C@@H]3O,,-2.49%
O=C(O)C1=CC(O)C(O)[C@H](O)C1 (stereo partly specified),,2.32%
CC1CNc2c(cccc2S(=O)(=O)N[C@@H](CCCN=C(N)N)C(=O)N2CC[C@@H](C)C[C@@H]2C(=O)O)C1 (stereo partly specified),,-3.18%
N[C@@H](CC(=O)N1CCn2c(nnc2C(F)(F)F)C1)Cc1cc(F)c(F)cc1F,,3.09%
CN(C)c1ccccc1CN1CCCN(Cc2ccccc2N(C)C)C1c1ccncc1,,0.94%
